How the values were obtained:
Assay in all cases: log2 ratio of Biotin-Ahx-Ub-VS probe labelling (fragment/DMSO); higher = less target engagement (more negative = stronger competition), active = hit call of the paper (q ≤ 0.05, log2 ratio ≤ -1)
Conditions in all cases: compound concentration: 200 uM; treatment time: 3 h
[1] = target: T1, USP19 (UniProt O94966)
T1 sequence (whole entry): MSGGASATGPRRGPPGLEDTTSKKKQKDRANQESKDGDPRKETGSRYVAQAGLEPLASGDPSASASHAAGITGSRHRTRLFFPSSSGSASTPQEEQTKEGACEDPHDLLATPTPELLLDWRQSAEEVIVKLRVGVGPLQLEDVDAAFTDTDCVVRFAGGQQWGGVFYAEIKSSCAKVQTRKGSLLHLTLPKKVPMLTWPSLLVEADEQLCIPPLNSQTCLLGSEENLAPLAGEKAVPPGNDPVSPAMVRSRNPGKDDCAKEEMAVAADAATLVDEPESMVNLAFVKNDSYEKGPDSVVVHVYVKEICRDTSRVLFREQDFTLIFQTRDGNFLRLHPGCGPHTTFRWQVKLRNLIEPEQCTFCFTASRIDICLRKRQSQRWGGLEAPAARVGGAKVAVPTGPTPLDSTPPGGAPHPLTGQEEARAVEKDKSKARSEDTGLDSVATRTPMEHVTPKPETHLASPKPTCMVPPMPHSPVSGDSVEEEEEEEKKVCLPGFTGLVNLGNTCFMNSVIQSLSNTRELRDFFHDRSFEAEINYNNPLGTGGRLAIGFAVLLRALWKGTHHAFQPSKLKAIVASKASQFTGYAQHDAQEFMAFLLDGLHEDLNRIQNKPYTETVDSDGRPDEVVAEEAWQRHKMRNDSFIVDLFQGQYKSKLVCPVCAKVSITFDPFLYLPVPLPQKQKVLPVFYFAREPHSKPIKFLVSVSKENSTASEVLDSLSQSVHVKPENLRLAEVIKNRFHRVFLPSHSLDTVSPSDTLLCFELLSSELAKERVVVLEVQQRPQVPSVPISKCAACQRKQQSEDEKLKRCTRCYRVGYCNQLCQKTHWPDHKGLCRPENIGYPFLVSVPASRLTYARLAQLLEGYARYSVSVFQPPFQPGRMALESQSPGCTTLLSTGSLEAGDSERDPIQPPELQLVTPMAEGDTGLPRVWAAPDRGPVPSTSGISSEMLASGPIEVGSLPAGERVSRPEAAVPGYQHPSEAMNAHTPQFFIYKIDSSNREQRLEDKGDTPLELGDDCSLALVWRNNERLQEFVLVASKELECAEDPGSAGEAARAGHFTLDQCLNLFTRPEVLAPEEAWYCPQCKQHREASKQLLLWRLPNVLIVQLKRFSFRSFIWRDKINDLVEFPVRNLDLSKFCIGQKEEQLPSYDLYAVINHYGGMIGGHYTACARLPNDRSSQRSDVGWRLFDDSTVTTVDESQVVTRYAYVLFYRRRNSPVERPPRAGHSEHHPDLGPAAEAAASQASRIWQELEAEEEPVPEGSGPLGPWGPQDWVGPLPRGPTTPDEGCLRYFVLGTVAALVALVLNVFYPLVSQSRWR
How it was run: (§1)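 Triplicate samples of HEK293T lysate, 495 µg each, received fragment at 200 µM or vehicle for 3 h, followed by Biotin-Ahx-Ub-VS (0.5 µM final) for 1 h. After NeutrAvidin enrichment of labelled DUBs and LysC/trypsin digestion, peptides were run by diaPASEF LC-MS/MS. The values are average log2 fragment/vehicle ratios from global-median-normalised Spectronaut label-free quantities, tested by unpaired t-test on proteins having ≥2 unique peptides.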

[2] = target: T2, USP22 (UniProt Q9UPT9)
T2 sequence (whole entry): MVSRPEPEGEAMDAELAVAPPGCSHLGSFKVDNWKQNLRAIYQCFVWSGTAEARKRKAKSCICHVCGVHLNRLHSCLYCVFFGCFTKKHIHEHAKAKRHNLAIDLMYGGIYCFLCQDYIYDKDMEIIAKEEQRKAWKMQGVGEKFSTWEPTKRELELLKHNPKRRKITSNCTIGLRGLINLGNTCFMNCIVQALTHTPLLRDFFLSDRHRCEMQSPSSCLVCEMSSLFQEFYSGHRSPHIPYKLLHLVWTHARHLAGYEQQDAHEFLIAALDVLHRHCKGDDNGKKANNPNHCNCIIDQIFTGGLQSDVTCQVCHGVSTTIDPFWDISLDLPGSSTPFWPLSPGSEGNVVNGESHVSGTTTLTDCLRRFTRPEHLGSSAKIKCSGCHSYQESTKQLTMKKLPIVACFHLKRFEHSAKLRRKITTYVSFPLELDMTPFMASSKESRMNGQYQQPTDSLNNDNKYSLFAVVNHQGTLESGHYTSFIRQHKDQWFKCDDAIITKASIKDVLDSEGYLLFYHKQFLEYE
How it was run: as §1

[3] = target: USP24 (UniProt Q9UPU5)
How it was run: as §1

[4] = target: T3, USP25 (UniProt Q9UHP3)
T3 sequence (whole entry): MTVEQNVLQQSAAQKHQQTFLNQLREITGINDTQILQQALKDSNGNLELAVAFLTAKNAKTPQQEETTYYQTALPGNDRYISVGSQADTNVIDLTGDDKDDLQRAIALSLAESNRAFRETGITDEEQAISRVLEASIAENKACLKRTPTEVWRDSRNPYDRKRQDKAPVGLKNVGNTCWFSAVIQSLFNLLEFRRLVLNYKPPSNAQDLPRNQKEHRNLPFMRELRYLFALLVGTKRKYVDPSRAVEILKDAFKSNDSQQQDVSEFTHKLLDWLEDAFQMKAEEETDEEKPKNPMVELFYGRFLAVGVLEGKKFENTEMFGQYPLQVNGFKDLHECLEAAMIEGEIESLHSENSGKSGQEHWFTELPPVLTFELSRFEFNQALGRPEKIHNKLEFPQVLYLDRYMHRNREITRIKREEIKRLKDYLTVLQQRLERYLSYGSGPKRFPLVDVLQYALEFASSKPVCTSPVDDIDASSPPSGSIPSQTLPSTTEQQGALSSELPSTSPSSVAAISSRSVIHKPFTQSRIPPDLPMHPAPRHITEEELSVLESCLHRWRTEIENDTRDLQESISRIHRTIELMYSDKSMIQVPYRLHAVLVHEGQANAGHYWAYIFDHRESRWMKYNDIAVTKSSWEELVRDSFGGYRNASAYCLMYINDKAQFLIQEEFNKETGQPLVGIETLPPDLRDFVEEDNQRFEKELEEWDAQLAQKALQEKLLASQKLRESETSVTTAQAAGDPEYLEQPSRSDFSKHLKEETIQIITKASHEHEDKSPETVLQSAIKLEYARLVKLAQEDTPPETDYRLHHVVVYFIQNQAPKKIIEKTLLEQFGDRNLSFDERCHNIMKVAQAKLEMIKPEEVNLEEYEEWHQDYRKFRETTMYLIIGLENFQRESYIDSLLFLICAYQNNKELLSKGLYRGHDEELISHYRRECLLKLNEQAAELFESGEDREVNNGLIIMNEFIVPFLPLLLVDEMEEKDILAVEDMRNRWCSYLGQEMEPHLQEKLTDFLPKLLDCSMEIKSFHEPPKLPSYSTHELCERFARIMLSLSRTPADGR
How it was run: as §1

[5] = target: T4, USP28 (UniProt Q96RU2)
T4 sequence (whole entry): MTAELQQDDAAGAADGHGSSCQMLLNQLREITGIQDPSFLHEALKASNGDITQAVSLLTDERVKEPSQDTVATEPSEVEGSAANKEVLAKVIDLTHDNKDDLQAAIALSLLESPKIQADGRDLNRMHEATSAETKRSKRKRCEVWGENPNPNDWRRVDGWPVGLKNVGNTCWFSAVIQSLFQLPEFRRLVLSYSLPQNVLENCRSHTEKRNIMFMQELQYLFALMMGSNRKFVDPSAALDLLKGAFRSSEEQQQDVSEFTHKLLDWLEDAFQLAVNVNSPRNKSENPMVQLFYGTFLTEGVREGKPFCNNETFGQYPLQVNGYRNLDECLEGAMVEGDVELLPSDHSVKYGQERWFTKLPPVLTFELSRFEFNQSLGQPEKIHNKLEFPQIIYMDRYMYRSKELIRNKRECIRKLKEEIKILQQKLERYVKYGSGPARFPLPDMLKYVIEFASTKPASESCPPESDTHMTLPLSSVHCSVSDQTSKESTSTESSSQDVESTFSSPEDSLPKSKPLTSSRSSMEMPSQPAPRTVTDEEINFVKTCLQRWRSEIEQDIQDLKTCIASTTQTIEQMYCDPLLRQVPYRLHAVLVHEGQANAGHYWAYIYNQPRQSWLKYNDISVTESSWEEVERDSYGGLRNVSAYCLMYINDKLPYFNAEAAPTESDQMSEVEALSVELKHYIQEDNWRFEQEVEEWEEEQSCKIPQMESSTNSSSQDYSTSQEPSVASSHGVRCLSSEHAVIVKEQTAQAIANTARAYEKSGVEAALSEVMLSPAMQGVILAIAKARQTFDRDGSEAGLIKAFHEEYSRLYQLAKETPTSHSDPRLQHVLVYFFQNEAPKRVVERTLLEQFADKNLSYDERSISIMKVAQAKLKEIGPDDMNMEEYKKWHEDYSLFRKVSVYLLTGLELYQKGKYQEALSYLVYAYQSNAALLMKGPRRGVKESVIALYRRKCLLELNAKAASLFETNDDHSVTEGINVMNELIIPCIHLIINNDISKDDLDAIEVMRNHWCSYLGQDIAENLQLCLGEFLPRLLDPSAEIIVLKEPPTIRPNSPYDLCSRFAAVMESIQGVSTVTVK
How it was run: as §1

Measured: log2 ratio of Biotin-Ahx-Ub-VS probe labelling

Chain of USP24 (Q9UPU5 whole entry): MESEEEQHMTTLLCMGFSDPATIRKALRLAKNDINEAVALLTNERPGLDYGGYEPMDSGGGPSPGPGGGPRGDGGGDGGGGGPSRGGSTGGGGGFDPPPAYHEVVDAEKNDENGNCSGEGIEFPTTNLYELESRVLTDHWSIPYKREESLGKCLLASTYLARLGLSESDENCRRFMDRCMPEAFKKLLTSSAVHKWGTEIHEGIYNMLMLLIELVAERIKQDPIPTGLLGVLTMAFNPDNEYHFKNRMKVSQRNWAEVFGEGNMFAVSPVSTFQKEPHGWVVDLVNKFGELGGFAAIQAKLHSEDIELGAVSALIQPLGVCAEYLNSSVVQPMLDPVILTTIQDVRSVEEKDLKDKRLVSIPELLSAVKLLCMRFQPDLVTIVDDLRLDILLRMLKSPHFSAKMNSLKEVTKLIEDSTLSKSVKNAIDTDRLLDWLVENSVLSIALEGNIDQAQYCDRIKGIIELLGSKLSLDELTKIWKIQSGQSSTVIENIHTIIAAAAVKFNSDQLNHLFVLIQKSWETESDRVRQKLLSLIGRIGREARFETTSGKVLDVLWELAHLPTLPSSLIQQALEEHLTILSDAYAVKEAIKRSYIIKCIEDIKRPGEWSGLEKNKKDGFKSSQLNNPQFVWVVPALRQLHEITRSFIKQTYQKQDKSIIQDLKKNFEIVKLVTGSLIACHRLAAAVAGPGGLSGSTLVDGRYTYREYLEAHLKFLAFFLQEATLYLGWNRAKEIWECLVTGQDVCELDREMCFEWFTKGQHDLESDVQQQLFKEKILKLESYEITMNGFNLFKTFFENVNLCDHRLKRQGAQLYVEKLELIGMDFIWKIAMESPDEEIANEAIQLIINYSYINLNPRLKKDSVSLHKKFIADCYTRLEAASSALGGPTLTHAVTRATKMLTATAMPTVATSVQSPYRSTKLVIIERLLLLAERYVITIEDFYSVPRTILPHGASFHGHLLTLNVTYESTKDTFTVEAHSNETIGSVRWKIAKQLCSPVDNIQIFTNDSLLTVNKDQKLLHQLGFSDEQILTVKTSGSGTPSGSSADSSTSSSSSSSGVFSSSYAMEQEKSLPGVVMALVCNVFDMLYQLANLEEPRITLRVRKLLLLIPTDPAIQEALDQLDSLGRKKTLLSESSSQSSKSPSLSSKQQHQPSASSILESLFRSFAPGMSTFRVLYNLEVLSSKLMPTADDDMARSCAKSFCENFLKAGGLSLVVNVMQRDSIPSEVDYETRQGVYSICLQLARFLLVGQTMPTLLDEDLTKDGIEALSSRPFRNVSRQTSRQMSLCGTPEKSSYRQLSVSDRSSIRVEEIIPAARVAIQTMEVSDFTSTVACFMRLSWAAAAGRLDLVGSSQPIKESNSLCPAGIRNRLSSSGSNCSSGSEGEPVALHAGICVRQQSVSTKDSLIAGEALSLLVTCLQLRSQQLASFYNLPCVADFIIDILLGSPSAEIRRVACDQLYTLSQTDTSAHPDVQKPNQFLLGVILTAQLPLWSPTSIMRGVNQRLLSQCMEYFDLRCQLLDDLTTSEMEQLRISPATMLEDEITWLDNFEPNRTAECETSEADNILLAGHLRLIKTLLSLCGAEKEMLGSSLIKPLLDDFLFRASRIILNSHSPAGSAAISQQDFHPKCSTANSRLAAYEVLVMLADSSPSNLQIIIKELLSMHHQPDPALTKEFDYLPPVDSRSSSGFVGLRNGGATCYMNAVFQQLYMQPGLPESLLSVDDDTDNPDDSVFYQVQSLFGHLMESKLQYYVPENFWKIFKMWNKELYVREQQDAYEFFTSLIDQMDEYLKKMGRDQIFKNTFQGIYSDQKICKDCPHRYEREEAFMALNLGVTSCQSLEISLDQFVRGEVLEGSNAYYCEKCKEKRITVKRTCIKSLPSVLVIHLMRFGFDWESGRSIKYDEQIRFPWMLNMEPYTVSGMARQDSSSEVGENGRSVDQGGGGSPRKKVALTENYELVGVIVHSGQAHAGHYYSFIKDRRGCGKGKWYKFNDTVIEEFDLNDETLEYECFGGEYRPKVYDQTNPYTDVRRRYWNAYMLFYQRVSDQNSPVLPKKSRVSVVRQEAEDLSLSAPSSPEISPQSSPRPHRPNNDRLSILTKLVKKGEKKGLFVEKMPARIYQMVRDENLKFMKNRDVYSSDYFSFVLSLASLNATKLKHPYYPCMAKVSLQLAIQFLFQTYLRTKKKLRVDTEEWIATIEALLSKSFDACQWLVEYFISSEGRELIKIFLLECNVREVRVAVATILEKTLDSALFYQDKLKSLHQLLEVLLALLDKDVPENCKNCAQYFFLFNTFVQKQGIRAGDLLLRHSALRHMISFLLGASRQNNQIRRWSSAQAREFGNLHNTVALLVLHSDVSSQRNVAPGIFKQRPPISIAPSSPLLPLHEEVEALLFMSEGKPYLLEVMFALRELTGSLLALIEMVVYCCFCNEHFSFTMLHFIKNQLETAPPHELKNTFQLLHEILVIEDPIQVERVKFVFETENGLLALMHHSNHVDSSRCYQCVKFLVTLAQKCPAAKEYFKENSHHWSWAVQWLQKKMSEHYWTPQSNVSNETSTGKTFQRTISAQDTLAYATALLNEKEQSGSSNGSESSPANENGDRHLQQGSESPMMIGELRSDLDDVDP

O=C(CCl)Nc1cccc2ncccc12
inactive: [1] -0.114 | [2] 0.19 | [3] -0.136 | [4] -0.527 | [5] -0.917

— the supplement of paper PMC11732987, “Enantioselective OTUD7B fragment discovery through chemoproteomics screening and high-throughput optimisation” (Communications Chemistry, 2025)
